# The panel holds about 79,000 compounds, 15% with a hit somewhere; the sample as a whole holds those more often. Values without a mark were called inactive. Cut-off read from the data, not from the text of the source: active = growth inhibition above about 70%; inactive = the rest.
# Assay: NCI Yeast Anticancer Drug Screen. Data for the mec2-1 strain (AID 157)
# Details: S. cerevisiae mec2-1 strain, at 50.0 µM, stronger effect = higher value
# How it was run: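 Test agents were screened against the mec2-1 yeast strain, with defined DNA repair or cell cycle alteration. Growth was scored as inhibition against vehicle-only controls.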
row,SMILES,growth inhibition [%]
1,C/C=C(/C)N(C(C)=O)N(C(C)=O)c1ccc([N+](=O)[O-])cc1[N+](=O)[O-],-18.2
2,Cc1ccc(NC(=S)N(C)C)cc1C,-26.3
3,O=C1NC(=O)C(c2ccccc2)(C2CCC2)N1 (stereo unspecified),-33.1
4,COc1ccc(-c2cc(=O)c3c(ccc4ccccc43)o2)cc1,3.4
5,CC1CCN(c2ccc([N+](=O)[O-])cc2)CC1,-29.9
6,OCC1OC(Nc2ccccc2O)C(O)C(O)C1O (stereo unspecified),15.6
7,CCn1c2[n+](c3ccccc31)CCC2,-35.2
8,CCOc1ccc(/C=C(/C#N)C(N)=O)cc1,-8.1
9,O=C(N/N=C/c1ccc2c(c1)CCC2)c1cc2ccccc2cc1O,-8.15
10,COc1cccc(/C=C/C(=O)c2ccc(Cl)cc2)c1OC,30.1
11,CCOC(=O)CC(=O)c1ccc(C)cc1,-3.45
12,Nc1ccccc1SC1CC(=O)N(c2cccc3ccccc23)C1=O (stereo unspecified),-7.6
13,O=C(Cc1nc2ccccc2[nH]c1=O)N/N=C/c1ccc2c(c1)CCC2,-28.6
14,COc1ccc(-c2coc3ccc4ccccc4c3c2=O)cc1OC,-15.1
15,CCOc1ccc(/C=N/NS(=O)(=O)c2ccc(C)cc2)cc1,-34.5
16,Cc1cccc(NNC(=S)Nc2ccccc2)c1,-14.8
17,O=C1Nc2ccccc2CCc2ccccc21,-34.3
18,c1coc(-c2nc(N=C3N=c4ccccc4=N3)[nH]c2-c2ccco2)c1,18.9
19,Cc1cc(Cl)ccc1NCN1C(=O)c2ccccc2C1=O,-8.9
20,COc1ccc(-c2cc(=O)c3c(O)cc(C)cc3o2)cc1OC,-25.6
21,CC1=NN(c2ccccc2)C(=O)/C1=C\c1ccc(N(CCC#N)CCC#N)cc1,-4.95
22,COc1cc(/C=N\NC(=O)OC(C)(C)C)cc(OC)c1OC,-17.4
23,CCOc1ccc(Br)cc1/C=C1\N=C(c2ccccc2)OC1=O,-12.2
24,CCCCN1CCNCC1,-1.95

# Assay: NCI Yeast Anticancer Drug Screen. Data for the sgs1 mgt1 strain (AID 161);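 note: 0% = growth of cultures given vehicle only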
# Details: S. cerevisiae sgs1 mgt1 strain, at 50.0 µM, stronger effect = higher value
# How it was run: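 Genetically altered yeast, compound exposure, growth inhibition relative to vehicle.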
row,SMILES,growth inhibition [%]
1,OCc1ccccc1OC1OC(CO)C(O)C(O)C1O (stereo unspecified),16.4
2,N#CCCOc1ccccc1,-9.9
3,O=C1c2ccccc2-c2c1c1ccccc1c(=O)n2-c1cccnc1,26.2
4,C/C(O)=C/c1nc2sc(C)c(C)c2c(=O)s1,9.85
5,Clc1ccc(C2NN=C3c4ccccc4OCC32)cc1 (stereo unspecified),-3
6,Cc1nnc(SCC2=C(C(=O)O)N3C(=O)C(NC(=O)Cn4cnnn4)C3SC2)s1 (stereo unspecified),15.6
7,COc1cc([C@H]2OC[C@@H]3C(c4cc(OC)c5c(c4)OCO5)OC[C@H]23)cc(OC)c1OC (stereo partly specified),-26.9
8,C=CCn1c2c(c3ccccc3c1=O)C(=O)c1ccccc1-2,1.7
9,NNc1[nH]c(=S)[nH]c1C(N)=O,-21.4
10,COC(=O)/C(=N\NC(=S)NN)C(C(=O)OC)C(=O)C(=O)Nc1cccc(C(F)(F)F)c1 (stereo unspecified),8.9
11,C[C@]12CC[C@@H]3c4ccc(OS(N)(=O)=O)cc4CC[C@H]3[C@@H]1CCC2=O,-2.05
12,CC(C)CCCC(C)[C@H]1CC[C@H]2[C@@H]3CC[C@H]4C[C@@H](CCC=C(c5cc(Cl)c(O)c(C(=O)O)c5)c5cc(Cl)c(O)c(C(=O)O)c5)CC[C@]4(C)[C@H]3CC[C@]12C (stereo partly specified) (tested in a mixture with another compound),3.45
13,C=C1C(=O)O[C@@H]2C[C@@]3(C)CC(=O)C=C(C)[C@@H]3C[C@H]12,-7.2
14,COc1cc(-c2nc(SC)nc3c2CCc2ccccc2-3)cc(OC)c1OC,2.95

# Assay: NCI Yeast Anticancer Drug Screen. Data for the cln2 rad14 strain (AID 165);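 note: 0% = growth equal to vehicle treated cultures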
# Details: S. cerevisiae cln2 rad14 strain, at 50.0 µM, stronger effect = higher value
# How it was run: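 Growth of compound-exposed yeast (cln2 rad14 genotype) measured and expressed as inhibition relative to vehicle.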
row,SMILES,growth inhibition [%]
1,OCc1ccccc1OC1OC(CO)C(O)C(O)C1O (stereo unspecified),-0.45
2,N#CCCOc1ccccc1,15.9
3,O=C1c2ccccc2-c2c1c1ccccc1c(=O)n2-c1cccnc1,32.3
4,C/C(O)=C/c1nc2sc(C)c(C)c2c(=O)s1,5.5
5,Clc1ccc(C2NN=C3c4ccccc4OCC32)cc1 (stereo unspecified),7.85
6,COc1cc([C@H]2OC[C@@H]3C(c4cc(OC)c5c(c4)OCO5)OC[C@H]23)cc(OC)c1OC (stereo partly specified),21
7,C=CCn1c2c(c3ccccc3c1=O)C(=O)c1ccccc1-2,30.9
8,NNc1[nH]c(=S)[nH]c1C(N)=O,-7.65
9,COC(=O)/C(=N\NC(=S)NN)C(C(=O)OC)C(=O)C(=O)Nc1cccc(C(F)(F)F)c1 (stereo unspecified),5.6
10,C[C@]12CC[C@@H]3c4ccc(OS(N)(=O)=O)cc4CC[C@H]3[C@@H]1CCC2=O,8.35
11,CC(C)CCCC(C)[C@H]1CC[C@H]2[C@@H]3CC[C@H]4C[C@@H](CCC=C(c5cc(Cl)c(O)c(C(=O)O)c5)c5cc(Cl)c(O)c(C(=O)O)c5)CC[C@]4(C)[C@H]3CC[C@]12C (stereo partly specified) (tested in a mixture with another compound),-8.4
12,C=C1C(=O)O[C@@H]2C[C@@]3(C)CC(=O)C=C(C)[C@@H]3C[C@H]12,24.7
13,COc1cc(-c2nc(SC)nc3c2CCc2ccccc2-3)cc(OC)c1OC,10.9

# Source: PubChem BioAssay (NCI)
